# According to PubChem BioAssay (NCATS):
# Several values for one entry are separate records, joined by “and”; a condition that tells them apart may be missing. Equal values may be shown once. Records with an inconclusive call do not appear. Where a call stands in place of a potency, no number is given. Values without a mark were called inactive. Activity calls are given as the source filed them. Unless noted, the call rests on the fitted dose curve. Square brackets hold non-standard residues; d marks the D form. Peptide text beside a SMILES is read from it. * marks the point of attachment. Sta = CC(C)C[C@H](N)[C@@H](O)CC(=O)O; Isovaleryl = CC(C)CC(=O)*
# Assays:
# [1] = qHTS for Inhibitors of the Functional Ribonucleoprotein Complex (vRNP) of Lassa (LASV) Arenavirus: LASV Primary Screen - GLuc reporter signal (AID 1347082; calls by dose curve; tested in HEK293 reporter line; further: nearly all actives have a fitted effect of over 60% in size; further: potency means the concentration at half of the fitted maximal effect; on activity change, negative = inhibition: series mostly up to about 57 µM)
# [2] = qHTS for Inhibitors of the Functional Ribonucleoprotein Complex (vRNP) of Lassa (LASV) Arenavirus: Viability assay - alamar blue signal for LASV Primary Screen (AID 1347083; calls by dose curve; tested in HEK293 reporter line; further: nearly all actives have a fitted effect of over 80% in size; further: potency means the concentration at half of the fitted maximal effect; on activity change, negative = reduced viability: series mostly up to about 57 µM)
# [3] = qHTS for Inhibitors of the Functional Ribonucleoprotein Complex (vRNP) of Lymphocytic Choriomeningitis Arenaviruses (LCMV): Viability assay - alamar blue signal for LCMV Primary Screen (AID 1347085; calls by dose curve; tested in HEK293 reporter line; further: nearly all actives have a fitted effect of over 80% in size; further: potency means the concentration at half of the fitted maximal effect; on activity change, negative = lower viability: series mostly up to about 57 µM)
# [4] = molecular target: Nucleoprotein (Lymphocytic choriomeningitis virus (strain Armstrong)) (UniProt P09992); assay: qHTS for Inhibitors of the Functional Ribonucleoprotein Complex (vRNP) of Lymphocytic Choriomeningitis Arenaviruses (LCMV): LCMV Primary Screen - GLuc reporter signal (AID 1347086); further: nearly all actives have a fitted effect of over 70% in size; further: potency means the concentration at half of the fitted maximal effect; on activity change, negative = inhibition: series mostly up to about 57 µM
# [5] = qHTS of pediatric cancer cell lines to identify multiple opportunities for drug repurposing: Primary screen for TC32 cells (AID 1347089; active means well fitted curve in the direction sought with a large enough effect; an effect the other way counts as inactive or inconclusive; further: nearly all actives have a fitted effect of over 60% in size)
# Summary of the method: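 A viability screen of TC32 cells was run over 48 h, with primary MIPE doses spanning 0.78 nM–46 µM and NPC doses 0.59 nM–46 µM. ATP luminescence (CellTiter-Glo) served as the read-out.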
# [6] = qHTS of pediatric cancer cell lines to identify multiple opportunities for drug repurposing: Primary screen for DAOY cells (AID 1347090; active means well fitted curve in the direction sought with a large enough effect; an effect the other way counts as inactive or inconclusive; further: series mostly up to about 46 µM; nearly all actives have a fitted effect of over 55% in size)
# Summary of the method: (§1)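 Viability measured as metabolically active cells via CellTiter-Glo luminescence following 48 hours of compound exposure, 11-point dilutions in confirmatory testing. 500-1,000 cells/well plated 5 hours before dosing; controls were DMSO and 2.3 µM bortezomib.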
# [7] = qHTS of pediatric cancer cell lines to identify multiple opportunities for drug repurposing: Primary screen for SJ-GBM2 cells (AID 1347091; active means well fitted curve in the direction sought with a large enough effect; an effect the other way counts as inactive or inconclusive)
# Summary of the method: as §1
# [8] = qHTS of pediatric cancer cell lines to identify multiple opportunities for drug repurposing: Primary screen for A673 cells (AID 1347092; active means well fitted curve in the direction sought with a large enough effect; an effect the other way counts as inactive or inconclusive; further: nearly all actives have a fitted effect of over 45% in size)
# Summary of the method: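 Titration-based qHTS on A673 cells: MIPE compounds spanned 11 points (0.78 nM to 46 µM final), NPC compounds 8 points (0.59 nM to 46 µM final). Viability after 48 h was measured by ATP luminescence.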
# Nucleoprotein (Lymphocytic choriomeningitis virus (strain Armstrong)), sequence (P09992 whole entry, looked up): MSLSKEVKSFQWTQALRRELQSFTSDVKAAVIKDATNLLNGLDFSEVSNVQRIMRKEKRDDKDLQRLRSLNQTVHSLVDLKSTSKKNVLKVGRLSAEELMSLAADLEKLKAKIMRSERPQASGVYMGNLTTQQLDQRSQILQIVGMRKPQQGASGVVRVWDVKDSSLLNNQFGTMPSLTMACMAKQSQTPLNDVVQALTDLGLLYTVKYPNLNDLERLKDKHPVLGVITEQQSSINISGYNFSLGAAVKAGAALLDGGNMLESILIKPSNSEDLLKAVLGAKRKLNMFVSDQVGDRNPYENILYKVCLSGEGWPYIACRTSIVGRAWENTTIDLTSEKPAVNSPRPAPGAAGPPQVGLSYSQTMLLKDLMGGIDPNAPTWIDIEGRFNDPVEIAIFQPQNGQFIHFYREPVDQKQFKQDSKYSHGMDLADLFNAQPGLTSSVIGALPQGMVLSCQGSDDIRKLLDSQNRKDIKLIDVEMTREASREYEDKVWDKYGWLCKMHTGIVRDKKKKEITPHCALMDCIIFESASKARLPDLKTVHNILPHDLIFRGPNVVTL
structure (smiles),measurement,setting,value
Cc1cc(=O)oc2cc(O)ccc12,Potency,[1],inactive
same,Potency,[2],inactive
same,Potency,[3],inactive
same,Potency,[4],inactive
O=C(CN1CCN(Cc2ccc3c(c2)OCO3)CC1)N1c2ccccc2Sc2ccccc21,Potency,[1],inactive
same,Potency,[2],inactive
same,Potency,[3],inactive
same,Potency,[4],inactive
NC1(c2ccc(-c3nc4ccn5c(=O)[nH]nc5c4cc3-c3ccccc3)cc2)CCC1,Potency,[1],19.3 µM (active)
same,Potency,[2],2.73 µM (active) and 5.62 µM (active)
same,Potency,[3],3.85 µM (active)
same,Potency,[4],3.06 µM (active)
CCC1NC(=O)c2cc(S(N)(=O)=O)c(Cl)cc2N1 (centres undefined),Potency,[1],inactive
same,Potency,[2],inactive
same,Potency,[3],inactive
same,Potency,[4],inactive
CC(C)CC(=O)N[C@H](C(=O)N[C@H](C(=O)N[C@@H](CC(C)C)[C@@H](O)CC(=O)N[C@@H](C)C(=O)N[C@@H](CC(C)C)[C@@H](O)CC(=O)O)C(C)C)C(C)C (Isovaleryl-VV[Sta]A[Sta]-OH),Potency,[1],inactive
same,Potency,[2],inactive
same,Potency,[3],inactive
same,Potency,[4],inactive
O=C(/C=C/c1ccc(O)c(O)c1)O[C@@H]1C[C@@](OC(=O)/C=C/c2ccc(O)c(O)c2)(C(=O)O)C[C@@H](O)[C@@H]1O,Potency,[1],inactive
same,Potency,[2],inactive
same,Potency,[3],inactive
same,Potency,[4],inactive
O=C1Cc2cc(Cl)ccc2N1,Potency,[1],inactive
same,Potency,[2],inactive
same,Potency,[3],inactive
same,Potency,[4],inactive
Nc1c2c(nc3ccccc13)CCCC2O (centres undefined),Potency,[1],inactive
same,Potency,[2],inactive
same,Potency,[3],inactive
same,Potency,[4],inactive
O=C(CCCN1CCC(O)(c2cccc(C(F)(F)F)c2)CC1)c1ccc(F)cc1,Potency,[1],inactive
same,Potency,[2],inactive
same,Potency,[3],inactive
same,Potency,[4],inactive
CC1=C(C)C(=O)C(CCCCC#CCCCC#CCO)=C(C)C1=O,Potency,[1],inactive
same,Potency,[2],inactive
same,Potency,[3],inactive
same,Potency,[4],inactive
CCc1cccc2c3c([nH]c12)C(CC)(CC(=O)O)OCC3 (centres undefined),Potency,[1],inactive
same,Potency,[2],inactive
same,Potency,[3],inactive
same,Potency,[4],inactive
O=C1c2cccc(O)c2C(=O)c2c(O)cccc21,Potency,[1],inactive
same,Potency,[2],inactive
same,Potency,[3],inactive
same,Potency,[4],inactive
C[C@]12CC[C@H]3[C@@H](CCC4=CC(=O)CC[C@@]43C)[C@@H]1CC[C@@H]2C(=O)CO,Potency,[1],inactive
same,Potency,[2],inactive
same,Potency,[3],inactive
same,Potency,[4],inactive
CC1(C)[C@H](C(=O)O)N2C(=O)C[C@H]2S1(=O)=O,Potency,[1],inactive
same,Potency,[2],inactive
same,Potency,[3],inactive
same,Potency,[4],inactive
Cc1cccc(N(C)C(=S)Oc2ccc3c(c2)CCC3)c1,Potency,[1],inactive
same,Potency,[2],inactive
same,Potency,[3],inactive
same,Potency,[4],inactive
Cc1ccc(S(=O)(=O)NC(=O)NC2CCCC2)cc1,Potency,[1],inactive
same,Potency,[2],inactive
same,Potency,[3],inactive
same,Potency,[4],inactive
C=CCOc1ccccc1OCC(O)CNC(C)C (centres undefined),Potency,[1],inactive
same,Potency,[2],inactive
same,Potency,[3],inactive
same,Potency,[4],inactive
COC(=O)C1=C(C)NC(C)=C(C(=O)OC)C1c1ccccc1[N+](=O)[O-],Potency,[1],inactive
same,Potency,[2],inactive
same,Potency,[3],inactive
same,Potency,[4],inactive
Cc1ccc2c(Cl)cc(Cl)c(O)c2n1,Potency,[1],inactive
same,Potency,[2],inactive
same,Potency,[3],inactive
same,Potency,[4],inactive
CCCCCCCCNC(C)C(O)c1ccc(SC(C)C)cc1 (centres undefined),Potency,[1],inactive
same,Potency,[2],inactive
same,Potency,[3],inactive
same,Potency,[4],inactive
Oc1ccc(Cl)cc1Cc1cc(Cl)ccc1O,Potency,[1],inactive
same,Potency,[2],inactive
same,Potency,[3],inactive
same,Potency,[4],inactive
CC(=O)[C@@]1(O)CC[C@H]2[C@@H]3C[C@H](C)C4=CC(=O)CC[C@]4(C)[C@H]3CC[C@@]21C,Potency,[1],inactive
same,Potency,[2],inactive
same,Potency,[3],inactive
same,Potency,[4],inactive
CCOC(=O)C1=C[C@]2(CC)CCCN3CCc4c(n1c1ccccc41)[C@@H]32,Potency,[1],inactive
same,Potency,[2],inactive
same,Potency,[3],inactive
same,Potency,[4],inactive
NC[C@H]1O[C@H](O[C@H]2[C@H](O)[C@@H](O[C@H]3O[C@H](CO)[C@@H](O)[C@H](N)[C@H]3O)[C@H](N)C[C@@H]2N)[C@H](N)[C@@H](O)[C@@H]1O,Potency,[1],inactive
same,Potency,[2],inactive
same,Potency,[3],inactive
same,Potency,[4],inactive
CC(=O)Oc1ccc2c(c1)CC[C@@H]1[C@@H]2CC[C@]2(C)[C@@H](O)CC[C@@H]12,Potency,[1],inactive
same,Potency,[2],inactive
same,Potency,[3],inactive
same,Potency,[4],inactive
O=C(O)c1ccc(OCCN2CCCCC2)cc1,Potency,[1],inactive
same,Potency,[2],inactive
same,Potency,[3],inactive
same,Potency,[4],inactive
CC(C)(Cc1c[nH]c2ccccc12)NCC(O)COc1ccccc1C#N (centres undefined),Potency,[1],inactive
same,Potency,[2],inactive
same,Potency,[3],inactive
same,Potency,[4],inactive
CCCCNc1cc(C(=O)O)cc(S(N)(=O)=O)c1Oc1ccccc1,Potency,[1],inactive
same,Potency,[2],inactive
same,Potency,[3],inactive
same,Potency,[4],inactive
CCOC(=O)OC(C)OC(=O)[C@@H]1N2C(=O)[C@@H](NC(=O)[C@H](N)c3ccccc3)[C@H]2SC1(C)C (some centres undefined),Potency,[1],inactive
same,Potency,[2],inactive
same,Potency,[3],inactive
same,Potency,[4],inactive
C[N+]1(CC2COC(c3ccccc3)(c3ccccc3)O2)CCCCC1 (centres undefined),Potency,[1],inactive
same,Potency,[2],inactive
same,Potency,[3],inactive
same,Potency,[4],inactive
CCOC(=O)[C@@](C)(N)Cc1ccc(O)c(O)c1,Potency,[1],inactive
same,Potency,[2],inactive
same,Potency,[3],inactive
same,Potency,[4],inactive
N#Cc1cc(NC(=O)C(=O)O)c(Cl)c(NC(=O)C(=O)O)c1,Potency,[1],inactive
same,Potency,[2],inactive
same,Potency,[3],inactive
same,Potency,[4],inactive
CCCCCOc1ccc(C2SC(=O)NC2=O)cc1OCC (centres undefined),Potency,[1],inactive
same,Potency,[2],inactive
same,Potency,[3],inactive
same,Potency,[4],inactive
CN(C)CCCSc1ccccc1NC(=O)/C=C/c1ccccc1,Potency,[1],inactive
same,Potency,[2],inactive
same,Potency,[3],inactive
same,Potency,[4],inactive
O=C(CCCCCCCCC#CI)Oc1ccccc1,Potency,[1],inactive
same,Potency,[2],inactive
same,Potency,[3],inactive
same,Potency,[4],inactive
O=C(c1ccc(F)cc1)C1CCN(CCn2c(=S)[nH]c3ccccc3c2=O)CC1,Potency,[1],inactive
same,Potency,[2],inactive
same,Potency,[3],inactive
same,Potency,[4],inactive
N[C@@H](CSSC[C@H](N)C(=O)O)C(=O)O,"activity change, negative = inhibition",[1],-0.506% [at 0.757 µM]
same,"activity change, negative = reduced viability",[2],9.51% [at 0.757 µM]
same,"activity change, negative = lower viability",[3],6.72% [at 0.757 µM]
same,"activity change, negative = inhibition",[4],13.5% [at 0.757 µM]
CCOC(=O)[C@H](CCc1ccccc1)N[C@H]1CCc2ccccc2N(CC(=O)O)C1=O,Potency,[1],inactive
same,Potency,[2],inactive
same,Potency,[3],inactive
same,Potency,[4],inactive
CCN(CC)CCNC(=O)c1cc(Br)c(N)cc1OC,Potency,[1],inactive
same,Potency,[2],inactive
same,Potency,[3],inactive
same,Potency,[4],inactive
OCC(O)CN1CCN(c2ccccc2)CC1 (centres undefined),Potency,[1],inactive
same,Potency,[2],inactive
same,Potency,[3],inactive
same,Potency,[4],inactive
CCOc1cc(N)c(Cl)cc1C(=O)NCC1CN(Cc2ccc(F)cc2)CCO1 (centres undefined),Potency,[1],inactive
same,Potency,[2],inactive
same,Potency,[3],inactive
same,Potency,[4],inactive
Cc1ccc(Nc2c(F)cccc2Cl)c(CC(=O)O)c1,Potency,[1],inactive
same,Potency,[2],inactive
same,Potency,[3],inactive
same,Potency,[4],inactive
CSc1ccc(C(=O)c2[nH]c(=O)[nH]c2C)cc1,Potency,[1],inactive
same,Potency,[2],inactive
same,Potency,[3],inactive
same,Potency,[4],inactive
CCCCCCc1ccc(O)cc1O,Potency,[1],inactive
same,Potency,[2],inactive
same,Potency,[3],inactive
same,Potency,[4],inactive
CCn1cc(C(=O)O)c(=O)c2cc(F)c(N3CCN(C)CC3)cc21,Potency,[1],inactive
same,Potency,[2],inactive
same,Potency,[3],inactive
same,Potency,[4],inactive
O=C(O)CCNC(=O)c1ccccc1,Potency,[1],inactive
same,Potency,[2],inactive
same,Potency,[3],inactive
same,Potency,[4],inactive
CCCCOC(=O)CCCCCCCCC(=O)OCCCC,Potency,[1],inactive
same,Potency,[2],inactive
same,Potency,[3],inactive
same,Potency,[4],inactive
CCn1c(=O)c2c(nc(C=Cc3ccc(OC)c(OC)c3)n2C)n(CC)c1=O,Potency,[1],inactive
same,Potency,[2],inactive
same,Potency,[3],inactive
same,Potency,[4],inactive
COC(=O)[C@H]1[C@H]2C[C@@H]3c4[nH]c5cc(OC)ccc5c4CCN3C[C@H]2C[C@@H](OC(=O)COc2ccc(OC)cc2)[C@@H]1OC,Potency,[1],inactive
same,Potency,[2],inactive
same,Potency,[3],inactive
same,Potency,[4],inactive
CCC1(CC)C(=O)NC(=O)NC1=O,Potency,[1],inactive
same,Potency,[2],inactive
same,Potency,[3],inactive
same,Potency,[4],inactive
same,Potency,[5],inactive
same,Potency,[6],inactive
same,Potency,[7],inactive
same,Potency,[8],inactive
CC[C@H]1C[C@H]2[C@@H]3CCC4=CC(=O)CC[C@@H]4[C@H]3CC[C@]2(C)[C@H]1O,Potency,[1],inactive
same,Potency,[2],inactive
same,Potency,[3],inactive
same,Potency,[4],inactive
same,Potency,[5],inactive
same,Potency,[6],inactive
same,Potency,[7],inactive
same,Potency,[8],inactive
CC(N)C(=O)OC(C)(C)Cc1ccc(Cl)cc1 (centres undefined),Potency,[1],inactive
same,Potency,[2],inactive
same,Potency,[3],inactive
same,Potency,[4],inactive
COc1cc(NS(=O)(=O)c2ccc(N)cc2)nc(OC)n1,Potency,[1],inactive
same,Potency,[2],inactive
same,Potency,[3],inactive
same,Potency,[4],inactive
CC(=O)OCC(=O)Nc1cc(C#N)cc(NC(=O)COC(C)=O)c1Cl,Potency,[1],inactive
same,Potency,[2],inactive
same,Potency,[3],inactive
same,Potency,[4],inactive
